Test results published in PubChem BioAssay (NCATS).
Inconclusive results are not listed. Activity calls are given as the source filed them. Unless noted, calls come from the whole dose curve; as a rule, active = well fitted curve in the direction sought with a large enough effect; inconclusive = small, poorly fitted or top-dose-only effect, or another doubt; inactive = no such curve, though single readings can be large; an effect the other way counts as inactive or inconclusive.

Tests used:
[1] = Cell Viability - BJ (AID 421; calls by dose curve;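 note: potency is the fitted concentration of half-maximal effect; cells exposed to compound for 40 hours at 37 °C before readout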); conditions: BJ fibroblast viability, qHTS
Outline: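 Cytotoxicity as drop in intracellular ATP (CellTiter-Glo, 20 min RT) after 40 hr compound exposure of BJ fibroblasts at 37 °C. Titrations scaled between DMSO and 100 uM tamoxifen, Hill-fitted for AC50.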

[2] = Cell Viability - Jurkat (AID 426;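 active = dose-dependent loss of cell ATP signal giving a full or clear fitted curve, ranked by lower potency value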;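 note: potency is the fitted concentration of half-maximal effect; cells exposed to compound for 40 hours at 37 °C before ATP read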); conditions: qHTS
Outline: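 Cytotoxicity was scored as loss of cellular ATP, measured by luciferase-based luminescence, in Jurkat clone E6-1 cells after 40 h compound treatment; tamoxifen and doxorubicin served as positive controls.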

[3] = Cell Viability - Hek293 (AID 427;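 active = compounds whose dose-response curve shows a full or clear partial loss of cell viability, called from curve shape rather than a numeric limit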;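 note: potency is the fitted concentration of half-maximal effect; cells exposed to compound for 40 hours at 37 °C before reading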); conditions: qHTS
Outline: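 Luminescent ATP content (CellTiter-Glo, 20 min at room temperature) was measured after a 40 hr, 37 °C compound exposure of HEK293 cells. AC50 values came from Hill-equation fits of qHTS concentration-response data normalized to DMSO and 100 uM tamoxifen.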

[4] = Cell Viability - HepG2 (AID 433; calls by dose curve;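 note: potency is the fitted concentration of half-maximal effect; cells exposed to compound for 40 hours; potency for ATP loss meaning cytotoxicity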); conditions: qHTS
Outline: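 Cytotoxicity read as ATP loss (CellTiter-Glo luminescence) after 40 hr compound exposure of HepG2, 1500 cells/well, 37 °C. AC50 by Hill equation; 0% set by DMSO, 100% inhibition by 100 uM tamoxifen.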

[5] = Cell Viability - MRC5 (AID 434; calls by dose curve;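 note: potency is the fitted concentration of half-maximal effect; cells exposed to compound for 40 hours at 37 °C; potency reflects cytotoxicity seen as loss of intracellular ATP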); conditions: MRC5 lung fibroblast viability, qHTS
Outline: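 AC50 values come from Hill-equation fits of intracellular ATP loss, measured by CellTiter-Glo luminescence. Normal lung fibroblasts (MRC5) had 40 hr compound treatment at 37 C, normalized between DMSO and 100 uM tamoxifen.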

[6] = Cell Viability - SK-N-SH (AID 435; calls by dose curve; note: potency is the fitted concentration of half-maximal effect); conditions: SK-N-SH neuroblastoma cell viability qHTS
Outline: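 qHTS cytotoxicity: CellTiter-Glo ATP luminescence after 40 h compound exposure of human neuroblastoma SK-N-SH cells at 37 °C. AC50 derived by Hill-equation fitting, with DMSO as basal and 100 uM tamoxifen as full inhibition.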

[7] = target: Mitogen-activated protein kinase 10 (Mus musculus) (UniProt Q61831); assay: JNK3 AlphaScreen Assay (AID 530; active = well fitted curve in either direction with a large enough effect, not every such curve was filed as active;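 note: kinase came from lysate of stimulated human HepG2 cells; signal reports phosphorylation of biotinylated GST-cJun 1-79 at Ser73 with 10 µM ATP; % is set by controls: 0 for no effect and ±100 for the full control effect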)
Outline: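 Kinase buffer: 20 mM Tris-HCl pH 7.6, 10 mM MgCl2, 1 mM DTT, 0.1 mM Na3VO4, 0.01% Tween-20; ATP 10 uM. Substrate biotin-GST-cJun(1-79), enzyme from activated HepG2 lysates. Detection by Ser73 phospho-antibody AlphaScreen.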

[8] = Cell Viability - N2a (AID 540); conditions: N2a mouse neuroblastoma cell viability; at 92.2 µM (top of the series);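 note: plate controls were DMSO alone for no effect and tamoxifen control for full effect; nearly all actives have a fitted effect of over 45% in size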
Outline: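 In this qHTS cytotoxicity screen, ATP-dependent luciferase luminescence reports viable N2a cells after a 40 hr compound exposure in complete culture medium. Potencies are AC50 values from standard Hill equation fits.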

[9] = Cell Viability - NIH 3T3 (AID 541); conditions: NIH 3T3 cell viability, qHTS; at 92.2 µM (top of the series);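 note: cells exposed to compound for 40 hours; plate controls were DMSO alone for no effect and tamoxifen positive control for full effect; nearly all actives have a fitted effect of over 25% in size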
Outline: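 In this cytotoxicity screen, acute toxicity is scored as an ATP drop measured by CellTiter-Glo in NIH 3T3 fibroblasts following a 40 hr, 37 °C incubation with compound.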

[10] = Cell Viability - HUV-EC-C (AID 542);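 note: cells exposed to compound for 40 hours; % is set by controls: 0 for no effect and ±100 for the full control effect; nearly all actives have a fitted effect of over 35% in size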
Outline: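 Concentration-dependent ATP loss in HUV-EC-C cells is the measure. Exposure lasts 40 hr at 37 °C; luminescence follows CellTiter-Glo addition, and Hill fits give AC50.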

[11] = Cell Viability - H-4-II-E (AID 543);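 note: cells exposed to compound for 40 hours; % is set by controls: 0 for no effect and ±100 for the full control effect; nearly all actives have a fitted effect of over 35% in size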
Outline: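 AC50 from Hill-modelled qHTS concentration-response curves. H-4-II-E rat hepatoma cells in complete medium, 40 hr exposure at 37 °C, viability by CellTiter-Glo ATP luminescence.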

[12] = Cell Viability - SH-SY5Y (AID 544);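 note: cells exposed to compound for 40 hours; 0% = DMSO alone and -100% = 100 µM tamoxifen; nearly all actives have a fitted effect of over 55% in size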
Outline: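 Quantitative HTS in SH-SY5Y neuroblastoma cells, 40 hr treatment at 37 °C, ATP content by luciferase luminescence; AC50 from Hill fits.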

[13] = Cell Viability - Renal Proximal Tubule (AID 545);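 note: cells exposed to compound for 40 hours; 0% = DMSO only and -100% = 100 µM tamoxifen; nearly all actives have a fitted effect of over 40% in size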
Outline: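 Viability taken as intracellular ATP (CellTiter-Glo luminescence) after 40 hr, 37 °C compound treatment of primary proximal tubule cells from rat kidney, 1000 cells/well; Hill-equation fits of qHTS concentration-response data gave AC50.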

[14] = Cell Viability - Mesenchymal (AID 546);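 note: cells exposed to compound for 40 hours before reading; 0% = DMSO only and -100% = 100 µM tamoxifen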
Outline: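 CellTiter-Glo luminescence (intracellular ATP, 20 min room temperature) after 40 hr compound exposure at 37 °C of 1000 glomerulus-derived human kidney mesenchymal cells/well; AC50 values obtained by fitting qHTS concentration-response data to the Hill equation.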

[15] = Cellular Toxicity (caspase-3) HepG2 (AID 654);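 note: cells exposed to compound for 16 hours before reading; 0% = DMSO alone and 100% = caspase signal from 100 µM tamoxifen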
Outline: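 Concentration-response AC50 values reflect caspase-3/7 induction in HepG2 cells after 16 hours of compound exposure, quantified by luminescence from liberated aminoluciferin and referenced to 100 uM tamoxifen as full stimulation.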

[16] = Cellular Toxicity (caspase-3) Jurkat (AID 655);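 note: cells exposed to compound for 16 h at 37 °C before reading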
Outline: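 Luminescent Caspase-Glo 3/7 read-out (20 min, room temperature) after 16 h compound treatment at 37 C of 5000 Jurkat cells per well. AC50 derived by Hill-equation fitting, scaled between DMSO basal and 100 uM tamoxifen stimulation.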

[17] = Cellular Toxicity (caspase-3) HUV-EC-C (AID 656);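 note: 0% = DMSO basal and 100% = 100 µM tamoxifen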
Outline: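 Luminescent Caspase-Glo 3/7 readout after 16 h, 37 °C compound exposure of HUV-EC-C endothelial cells, 1000 per well, complete medium. AC50 derived by Hill fitting, with DMSO as baseline and 100 uM tamoxifen as full activation.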

[18] = Cellular Toxicity (caspase-3) BJ (AID 658);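 note: 0% = DMSO basal and 100% = 10 µM staurosporine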
Outline: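 Caspase-Glo 3/7 luminescence, read 1 hr after reagent at room temperature, in normal BJ fibroblasts exposed 16 hours at 37 °C. AC50 values from Hill-equation concentration-response, scaled between DMSO basal and 10 uM staurosporine as 100%.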

[19] = Cellular Toxicity (caspase-3) MRC-5 (AID 659);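 note: 0% = DMSO basal and 100% = 10 µM staurosporine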
Outline: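 Luminescent Caspase-Glo 3/7 read-out (1 h, room temperature) after a 16 h, 37 °C compound exposure of MRC-5 lung fibroblasts at 1500 cells/well. Concentration-response AC50 from Hill equation; 0% DMSO, 100% 10 uM staurosporine.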

[20] = Cellular Toxicity (caspase-3) Mesangial (AID 660);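 note: combined caspase 3 and 7 activity read by Caspase-Glo luminescence; cells exposed to compound for 16 h before the caspase read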
Outline: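 AC50 values come from Hill-equation fits of caspase 3/7 activation, measured as Caspase-Glo luminescence in human glomerular mesangial cells exposed to compound for 16 h at 37 °C; 100% set by 100 uM tamoxifen.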

[21] = Cellular Toxicity (caspase-3) SK-N-SH (AID 661);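 note: 0% = DMSO basal and 100% = 10 µM staurosporine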
Outline: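 Apoptosis readout in SK-N-SH neuroblastoma: Caspase-Glo 3/7 luminescence following 16 hr treatment in complete culture medium. Normalization used DMSO and 10 uM staurosporine controls.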

[22] = Cellular Toxicity (caspase-3) N2a (AID 665);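 note: compound exposure lasted 16 h at 37 °C before readout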
Outline: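 Concentration-response qHTS: compound-induced caspase-3/7 luminescence in N2a cells (16 h, 37 °C), relative to DMSO and 10 uM staurosporine controls; AC50 obtained using the standard Hill equation.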

[23] = Cellular Toxicity (caspase-3) NIH 3T3 (AID 666);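 note: 0% = DMSO basal and 100% = 100 µM tamoxifen stimulation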
Outline: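 Activity: caspase-3/7 induction, NIH 3T3 cells, 16 hr treatment at 37°C, luminescent Caspase-Glo detection; AC50 via Hill equation.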

[24] = Cellular Toxicity (caspase-3) Renal Proximal Tubule (AID 667);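 note: cells exposed to compound for 16 hours at 37 °C before detection; 0% = DMSO basal and 100% = 10 µM staurosporine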
Outline: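 Caspase 3/7 activation measured by luminescent aminoluciferin release in primary rat proximal tubule cells after 16 hr compound exposure at 37 °C. AC50 from Hill-fitted concentration-response, scaled between DMSO and 10 uM staurosporine.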

[25] = target: Cytochrome P450 3A4 (Homo sapiens) (UniProt P08684); assay: qHTS Assay for Inhibitors and Substrates of Cytochrome P450 3A4 (AID 884); note: % is set by controls: 0 for no effect and ±100 for the full control effect; nearly all actives have a fitted effect of over 50% in size
Outline: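 Luminescent readout of luciferin produced by CYP3A4 (20 nM) dealkylation of Luciferin-PPXE, 25 uM (its KM). NADPH-driven reaction ran 60 min at RT after 10 min compound preincubation; data scaled to 57 uM ketoconazole as 100% inhibition.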

[26] = MultiTox-Fluor Cytotoxicity Assay - LYMP1-001 - Dead Cells (AID 946)
Outline: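 Cytotoxicity as increased dead-cell protease fluorescence (bis-AAF-R110, 485/520 nm), read 60 min after MultiTox-Fluor reagent. Human lymphoblastoid line exposed 16 h; Hill-fitted AC50, with DMSO as 0% and 15 uM tetraoctylammonium bromide as 100%.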

[27] = MultiTox-Fluor Cytotoxicity Assay - LYMP1-001 - Live Cells (AID 947);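 note: 0% = DMSO only and full inhibition = tetraoctylammonium bromide control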
[28] = MultiTox-Fluor Cytotoxicity Assay - LYMP1-002 - Live Cells (AID 955); note: % is set by controls: 0 for no effect and ±100 for the full control effect
Outline: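 In this qHTS viability format, lymphoblastoid cells (LYMP1-002, human) received compound for 16 hr at 37 C. Fluorogenic GF-AFC cleavage by viable cells was detected at 405/510 nm after 1 h at room temperature.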

[29] = MultiTox-Fluor Cytotoxicity Assay - LYMP1-002 - Dead Cells (AID 960); note: nearly all actives have a fitted effect of over 60% in size
Outline: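 Concentration-dependent increases in membrane-leaked protease activity are quantified in LYMP1-002 cells after 16 hr treatment; values are normalized against DMSO and tetraoctylammonium bromide (15 uM) controls and AC50 derived by Hill modeling.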

[30] = MultiTox-Fluor Cytotoxicity Assay - LYMP1-003 - Dead Cells (AID 961); note: nearly all actives have a fitted effect of over 70% in size
Outline: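 Dead-cell protease release, detected as bis-AAF-R110 fluorescence at 485/520 nm, was measured in LYMP1-003 cells after 16 h compound treatment at 37 C. AC50 values came from Hill-modeled qHTS curves normalized to DMSO (0%) and 15 uM tetraoctylammonium bromide (100%).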

[31] = MultiTox-Fluor Cytotoxicity Assay - LYMP1-003 - Live Cells (AID 962);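 note: 0% = DMSO only and full loss = 92 µM tetraoctylammonium bromide; cytotoxic hits lower the live-cell protease signal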
Outline: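 Human lymphoblastoid line LYMP1-003 in complete culture medium, treated 16 hr with titrated compounds. Viable cells quantified via cell-permeant GF-AFC substrate fluorescence; AC50 derived by Hill fitting.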

[32] = Cell Viability - LYMP1-003 - Assay at 24 hr (AID 963);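 note: plate controls were DMSO only for no effect and tetraoctylammonium bromide positive control for full effect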
Outline: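 The lymphoblastoid line was treated with titrated compounds for 24 hours, and viable cell number estimated from luciferase-based ATP luminescence.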

[33] = Cell Viability - LYMP1-003 - Assay at 40 hr (AID 964); note: % is set by controls: 0 for no effect and ±100 for the full control effect; nearly all actives have a fitted effect of over 60% in size
Outline: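 Acute toxicity is scored as a concentration-dependent loss of intracellular ATP in LYMP1-003 cells (2500/well, complete medium) after 40 hr at 37 C, measured by CellTiter-Glo luminescence; AC50 values derive from standard Hill modelling.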

[34] = Cell Viability - LYMP2-003 (AID 965);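 note: cells exposed to compounds for 24 h before reading; 0% = DMSO only and full effect = 92 µM tetraoctylammonium bromide; nearly all actives have a fitted effect of over 50% in size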
Outline: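 CellTiter-Glo luminescence quantified ATP loss after 24 h compound treatment of LYMP2-003 lymphoblastoid cells at 37 C. Titration series were fitted with the standard Hill equation to give AC50.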

[35] = Cell Viability - LYMP2-004 (AID 966);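 note: plate controls were DMSO only for no effect and tetraoctylammonium bromide control for full effect; nearly all actives have a fitted effect of over 65% in size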
Outline: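 Viable-cell number estimated from ATP luminescence (CellTiter-Glo) in 2500 human lymphoblastoid cells/well after 24 hr at 37 C with compound. AC50 fitted to the standard Hill equation.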

[36] = Cell Viability - LYMP2-005 (AID 967)
Outline: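 LYMP2-005 human lymphoblastoid cells (2500/well) were treated with compounds for 24 h at 37 C. Intracellular ATP was then measured by CellTiter-Glo luminescence after 30 min at room temperature. AC50 values came from Hill-equation fits of qHTS concentration-response data.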

[37] = Cell Viability - LYMP2-009 (AID 968)
[38] = Cell Viability - LYMP2-011 (AID 969)
Outline: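 Cells seeded at 2500 per well rest 5 hr before compound addition, then incubate 24 hr at 37 C. CellTiter-Glo reagent is added for 30 min at room temperature before luminescence detection.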

[39] = Cell Viability - LYMP2-013 (AID 970)
Outline: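 In complete culture medium, human lymphoblastoid cells were dosed for 24 hr at 37 C, with tetraoctylammonium bromide (6.4pM to 92 uM) as positive control. Viability reflects luciferase-based ATP signal; AC50 derived from concentration-response curves.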

[40] = Cell Viability - LYMP2-015 (AID 971)
Outline: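 AC50 values reflect Hill-model fits of ATP-based luminescence (CellTiter-Glo) from a human lymphoblastoid line, 2500 cells/well, treated 24 hr at 37 C.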

[41] = Cell Viability - LYMP2-017 (AID 972)
Outline: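 In this qHTS format, lymphoblastoid cells in complete medium receive test compound for a day at 37 C before ATP content is quantified by luciferase luminescence. Reported AC50 figures come from standard Hill-equation curve fitting.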

[42] = Cell Viability - LYMP2-019 (AID 973)
Outline: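 AC50 values come from Hill-equation modelling of qHTS concentration-response curves, where viability is measured as luciferase-based ATP luminescence in the lymphoblastoid line after 24 hr compound exposure in complete culture medium.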

[43] = Cell Viability - LYMP2-021 (AID 974)
Outline: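 In qHTS format, compounds are tested against 2500 lymphoblastoid cells per well for 24 h; viable cell number is inferred from ATP-driven luciferase light, and Hill-equation fitting yields AC50 values.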

[44] = Cell Viability - LYMP2-023 (AID 975)
Outline: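 In this qHTS, ATP-based luciferase luminescence (CellTiter-Glo) is quantified in human lymphoblastoid cells after 24 hr compound treatment at 37 C; tetraoctylammonium bromide serves as positive control. Concentration-response curves are Hill-fitted to give AC50.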

[45] = Cell Viability - LYMP2-025 (AID 976)
Outline: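 Luminescent ATP readout after 24 hr treatment of a human lymphoblastoid line (LYMP2-025, 2500 cells/well, 37 C). Reagent developed 30 min at room temperature; AC50 fitted with the Hill equation.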

Sequence of Cytochrome P450 3A4 (Homo sapiens) (P08684 whole entry, looked up): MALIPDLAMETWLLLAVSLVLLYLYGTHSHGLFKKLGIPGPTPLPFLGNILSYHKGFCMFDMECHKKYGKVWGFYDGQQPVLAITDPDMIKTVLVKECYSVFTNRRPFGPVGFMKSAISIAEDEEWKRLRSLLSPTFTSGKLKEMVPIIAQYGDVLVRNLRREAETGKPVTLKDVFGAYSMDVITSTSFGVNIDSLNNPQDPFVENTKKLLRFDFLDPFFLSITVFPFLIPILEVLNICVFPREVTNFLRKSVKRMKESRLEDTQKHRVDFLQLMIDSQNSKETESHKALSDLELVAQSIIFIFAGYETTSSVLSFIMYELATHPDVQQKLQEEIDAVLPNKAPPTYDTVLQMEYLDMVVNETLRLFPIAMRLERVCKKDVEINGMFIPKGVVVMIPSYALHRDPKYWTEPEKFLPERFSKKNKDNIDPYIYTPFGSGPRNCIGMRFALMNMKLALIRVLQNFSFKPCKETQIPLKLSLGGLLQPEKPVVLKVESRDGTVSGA

CCOc1cc(C=O)ccc1O
inactive: Potency [1] > 92 µM | Potency [2] > 92 µM | Potency [3] > 92 µM | Potency [4] > 92 µM | Potency [5] > 92 µM | Potency [6] > 92 µM | outcome [7] | activity change, negative = cytotoxicity [8] -1.75% | activity change, negative = cytotoxicity [9] 1.57% | outcome [10] | outcome [11] | outcome [12] | outcome [13] | outcome [14] | outcome [15] | outcome [16] | outcome [17] | outcome [18] | outcome [19] | outcome [20] | outcome [21] | outcome [22] | outcome [23] | outcome [24] | Potency [25] | Potency [26] | outcome [27] | outcome [28] | Potency [29] | Potency [30] | outcome [31] | outcome [32] | Potency [33] | outcome [34] | outcome [35] | outcome [36] | outcome [37] | outcome [38] | outcome [39] | outcome [40] | outcome [41] | outcome [42] | outcome [43] | outcome [44] | outcome [45]
